This is a sample that favours compounds with a hit; in the whole collection about 1.2% have one here.
SDO1 yeast rescue = growth rescue of sdo1-depleted yeast, primary screen, S. cerevisiae, bone marrow failure model; S. cerevisiae sdo1-depleted JHY4D growth rescue, OD600 30 h; stronger effect = higher value; pdr5 snq2 efflux-pump mutant strain; z-score at 10 µM; 140,000 tested, 0.21% active;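 active = z-score above 3 at both the 24 hr and the 30 hr optical density reads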;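 also: z-score against mean and SD of all compound wells on the same plate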
VCAM1 TNFa inh = inhibitors of TNFa-induced VCAM1 expression, primary screen, imaging, HUVEC, TNFa stimulus, immunofluorescence; HUVEC TNFa-induced VCAM-1 immunofluorescence, high-content imaging; inhibition, % at 2 µM; 95,000 tested, 0.48% active; AID 802, 2007;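 active = inhibition above the batch mean plus 3 SD, with images confirmed as a hit by eye, cut at about 37% in these data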;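 also: 0% = TNF-stimulated DMSO wells and 100% = unstimulated control wells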
F-actin modifier = modifiers of F-actin cytoskeleton organization, primary screen, imaging, HUVEC, phalloidin staining, high-content imaging; inhibition, % at 2 µM; 91,000 tested, 0.18% active; HUVEC TNFa F-actin phalloidin imaging;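 active = inhibition above the batch mean plus 3 SD and confirmed as a hit by visual image inspection, cut at about 30% in these data, passing the limit was not always enough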
Phagocytosis inh = inhibitors of macrophage phagocytosis, primary screen, imaging, J774A.1 cells, IgG beads; inhibition, % at 5 µM; J774A.1 macrophage IgG-bead phagocytosis; 110,000 tested, 0.07% active;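 active = inhibition above the mean of the plate negative controls plus 5 SD, cut at about 13% in these data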;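 also: phagocytic index as fraction of beads internalized from green versus red external bead signal; plate controls were DMSO negative control for no effect and cytochalasin-D positive control for full effect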
E-sel TNF inh = E-selectin induction blockers in HUVEC – imaging, immunofluorescence, high content, primary screen. HUVEC TNFa-induced E-selectin immunofluorescence. inhibition, % at 2 µM. 120,000 tested, 0.71% active. AID 1246, 2008;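 active = inhibition above the batch mean plus 3 SD, and confirmed as a hit on visual image review, cut at about 43% in these data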;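 also: 0% = TNF-stimulated DMSO wells and 100% = unstimulated control wells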
HUVEC tox TNFa = cytotoxicity in TNFa-stimulated HUVEC, primary screen, cytotoxicity control for VCAM1 expression modulator project, imaging, Hoechst nuclei count | HUVEC TNFalpha-stimulated, Hoechst cell count | AID 848, 2007 | 93,000 tested, 0.17% active | cell count reduction, % at 2 µM;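 active = cell count reduction exceeding the screen mean by over 5 SD, scaled to untreated wells per plate, cut at about 78% in these data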;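 also: cells counted after 24 h of TNF alpha exposure following the 1 h pretreatment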
* = called active by the depositor; . = no result given; [ ] = remark or other dose.

SMILES	SDO1 yeast rescue	VCAM1 TNFa inh	F-actin modifier	Phagocytosis inh	E-sel TNF inh	HUVEC tox TNFa
COc1ccc(S(=O)(=O)N(CC(=O)O)c2ccccn2)cc1	2.2	10	-16	.	5	-7
COc1ccc(OC)c(-c2cc(C(=O)Nc3c(C)nn(Cc4ccccc4C)c3C)no2)c1	-1.2	-5	15	-1	.	6
CCN(CC)c1ccc(C2C(C(=O)OCCOC(C)C)=C(C)NC3=C2C(=O)CCC3)cc1 (centres undefined)	-0.05	11	.	-4	.	-20
O=C(c1cnccn1)N1CCN(c2ccccc2)CC1	0.39	-2	-14	.	59*	4
O=C(Nc1ccccc1C(=O)O)c1ccc(Br)c(S(=O)(=O)NCc2ccccc2)c1	.	.	.	.	-11	.
CN(C)CCNC(=O)/C(=C/c1ccc(-c2ccc(Cl)cc2)o1)NC(=O)c1ccccc1	0.91	.	.	-6	94*	.
O=C(c1cnsn1)N1CCN(c2ccccc2)CC1	0.81	-28	20	-1	-8	-5
COc1cccc(/C=C/C(=O)OCC(=O)Nc2ccc(Cl)cn2)c1	.	.	.	.	-8	.
CC1(C)CC(=O)C=C(Nc2ccc(S(N)(=O)=O)cc2)C1	0.6	-4	8	-4	-4	-4
O=C(Nc1cccs1)Nc1c(F)c(F)c(F)c(F)c1F	0.97	.	.	0	69*	.
CN=C(Nc1cc(C)nn1CCC#N)c1ccccc1	0.49	-4	-39	0	-11	-5
COc1ccc(CC(=O)OCc2cc3ccc(C)cc3[nH]c2=O)cc1	1.4	93*	-28	-1	.	71
C=CCn1c(N2CCCCCC2)nc2c1c(=O)n(C)c(=O)n2C	0.01	-4	9	1	-2	9
Cc1cc(N2CCOCC2)nc(N)n1	.	.	.	.	-45	.
C=CCn1c(COc2ccc(Cl)cc2)nnc1SCC(=O)N/N=C/c1cccc(O)c1	0.9	6	66*	.	-7	-29
O=C(CN1CCCCCC1)N/N=C/c1cccc(Cl)c1Cl	-0.72	.	.	-5	.	.
O=C(Cn1cccc1C(=O)c1ccccc1)NCCCN1CCOCC1	1.6	0	10	3	.	0
O=C(Nc1ccc(Cl)cc1)C1CCCN(S(=O)(=O)c2cnc[nH]2)C1 (centres undefined)	0.28	0	-13	0	1	-20
O=C(c1ccc(Cl)nc1)N1CCN(S(=O)(=O)c2ccc(Cl)cc2)CC1	.	.	.	.	-48	.
Cc1nn(C)c(C)c1/C=C/C(=O)c1ccc(Cl)cc1Cl	.	.	.	.	-18	.
CCOC(=O)Cc1nnc(NC(=O)CSc2ccc(Cl)cc2)s1	-0.51	26	12	-2	67*	-1
O=C1N=C2N(CCN3CCCCC3)c3ccccc3N2/C1=C\c1ccc([N+](=O)[O-])o1	.	.	.	.	10	.
O=C(N/N=C/c1ccc(OCC(=O)N2CCCCC2)cc1)c1ccccc1	0.75	12	-14	.	-6	-1
CC(c1nnc(SCC(=O)Nc2cccnc2Cl)n1Cc1ccccc1)N(C)C (centres undefined)	.	.	.	.	-3	.
O=C1CC(C2CCCO2)C(=O)N1Cc1ccccc1 (centres undefined)	-0.03	-2	10	69*	6	-20
SMILES	SDO1 yeast rescue	VCAM1 TNFa inh	F-actin modifier	Phagocytosis inh	E-sel TNF inh	HUVEC tox TNFa
C=C(C)CC(NCCc1ccccc1)c1ccco1 (centres undefined)	.	.	.	.	72*	.
COc1ccc(/C=N/NC(=O)CNc2c(Br)cc(C)cc2Br)c(C(=O)O)c1OC	.	.	.	.	-49	.
COc1ccccc1OCCn1cc(C(=O)c2ccco2)c2ccccc21	-0.57	4	72*	.	65*	10
Cc1ccc(NC(=O)C2=C(c3ccccc3)S(=O)(=O)CCS2(=O)=O)cc1	.	.	.	.	79*	.
CN(C)S(=O)(=O)c1ccc(C(=O)N2CCN(S(=O)(=O)c3cccs3)CC2)cc1	.	.	.	.	15	.
Cc1c(Cl)c(C(=O)N2CCCC2)nn1C	-0.13	.	.	1	.	.
NC(=O)c1ccccc1NC(=O)Nc1ccc(F)c(Cl)c1	.	.	.	.	-9	.
Cc1cc(-c2ccco2)n(CC(=O)NCc2ccco2)n1	1	3	2	0	76*	-19
Cc1noc(C)c1S(=O)(=O)N1CCC2(CC1)OCCO2	1.1	88*	-14	.	-4	95*
Cc1ccccc1OCC(=O)Nc1ccc2c(c1)COC2=O	0.08	-2	36*	0	-35	-33
CC(C)CC(=O)NC(=S)Nc1ccc(NC(=O)c2ccco2)cc1	-0.42	.	.	-1	14	.
COc1ccc(-c2cc(C(F)(F)F)n3nc(C(=O)Nc4cc(C)on4)cc3n2)cc1OC	-1.8	95*	-15	-4	8	-1
CCc1nnc(NC(=O)[C@@H](NC(=O)c2cc(OC)cc(OC)c2)C(C)C)s1	.	.	.	.	16	.
O=C(N/N=C/c1ccc[nH]1)c1sc2ccccc2c1Cl	-0.89	38*	-44	.	-11	9
O=C(Oc1csc(=S)n1C(=O)c1ccccc1)c1ccccc1	1.4	98*	-71	-1	-2	86*
O=C(CSc1ccccc1C(=O)O)NCC1CCCCC1	.	.	.	.	-13	.
O=C(Cc1cccs1)NNC(=S)NC(=O)c1ccc(F)c(F)c1	-0.19	.	.	-6	76*	.
Cc1c(N=C/C=C2\N(C)c3ccccc3C2(C)C)c(=O)n(-c2ccccc2)n1C	0.79	18	6	-1	63*	-3
CCc1ccc(CN(C)C(=O)c2cc(COc3c(F)cccc3F)on2)cc1	.	.	.	.	83*	.
CCN(CC)S(=O)(=O)c1ccc(NC(=O)CSc2nnc(-c3ccc(F)cc3)o2)cc1	-0.92	-11	-8	-1	61*	0
CCOC(=O)C1CCCN(C(=O)c2cc(=O)c3ccccc3o2)C1 (centres undefined)	0.61	-4	6	-2	-1	-34
CCn1nnnc1-c1ccc(OC)c(S(=O)(=O)Nc2ccc(C)c(C)c2)c1	0.55	8	-1	0	13	5
CCC(C)N(C(=O)COc1ccc(NC(C)=O)cc1)C1CCS(=O)(=O)C1 (centres undefined)	.	.	.	.	-15	.
Cc1ccc(C(=O)NC(NC(=S)Nc2ccc(S(N)(=O)=O)cc2)C(Cl)(Cl)Cl)cc1 (centres undefined)	1.4	.	.	-8	.	.
Cc1cc(C)n2nc(N)c(N=Nc3ccc(Cl)cc3)c2n1	-1.8	.	.	-2	.	.
CCSc1nc2ccccc2n1C(=O)/C=C\c1ccc(OC)c(OC)c1	-0.61	94*	23	.	-46	22
CNc1nc(SCC(=O)OC)nc(N2CCOCC2)n1	-0.32	.	.	74*[artifact]	-22	.

Screening results from PubChem.
